# From PubChem BioAssay AID588763 (NMMLSC, 2011)
# Results with a measured potency or affinity are listed apart. Unmarked numbers belong to inactive results. The source made the active and inactive calls. The rule behind the calls is not given here.
# Target: Beta-2 adrenergic receptor (Homo sapiens) (UniProt P07550)
# Test: beta2AR agonists driving receptor internalization, dose response, cell-based, FAP fluorogen, flow cytometry, cherry pick 1 (AID 588763)
# Conditions: AM2.2-beta2AR cells, 90 min; series mostly up to 33 µM; activation (receptor internalization): at the top concentration
# Chain of Beta-2 adrenergic receptor (Homo sapiens) (P07550 whole entry, looked up): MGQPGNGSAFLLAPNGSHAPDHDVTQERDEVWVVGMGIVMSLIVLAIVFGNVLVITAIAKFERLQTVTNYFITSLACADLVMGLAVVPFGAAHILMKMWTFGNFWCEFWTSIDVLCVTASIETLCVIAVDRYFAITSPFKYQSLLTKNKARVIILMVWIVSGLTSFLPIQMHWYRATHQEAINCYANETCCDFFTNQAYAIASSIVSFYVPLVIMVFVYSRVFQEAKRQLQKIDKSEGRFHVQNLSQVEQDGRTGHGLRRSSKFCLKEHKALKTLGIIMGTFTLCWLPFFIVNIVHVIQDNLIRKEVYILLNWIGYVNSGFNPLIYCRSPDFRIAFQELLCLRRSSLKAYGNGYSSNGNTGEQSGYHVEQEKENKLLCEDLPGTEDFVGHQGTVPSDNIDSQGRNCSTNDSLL
Structure (SMILES),activation (receptor internalization) [%],outcome
CCNCC(O)c1cccc(O)c1 (stereo not drawn),19.5,–
COc1ccc(OC)c2c1CCC1NCCOC21 (stereo not drawn),-6.85,–
COc1ccc(OC)c(C(O)C2CCCCN2)c1 (stereo not drawn),-1.51,–
COc1ccc(C(O)CNC(C)C)c(F)c1OC (stereo not drawn),-16.5,–
COc1cc(C(O)CNC(C)C)cc(F)c1OC (stereo not drawn),-4.23,–
CC(CCc1ccccc1)NC(C)C(O)c1ccc(O)cc1 (stereo not drawn),-5.05,–
COc1ccc(OC)c([C@@H](O)[C@H](C)NC(C)(C)C)c1,–,inactive
CC(NCc1ccc(Cl)c(Cl)c1)C(O)c1ccccc1 (stereo not drawn),10.7,–
